The subject of the first experiment is PPARg:RXRa IVT, anti-PPARg (NR concentration 270 nM, RXRa partner concentration 90 nM). As to the kind of experiment: PBM binding z-score (relative to random genomic background probes); higher = stronger binding; sequences stand for … in GC…GCGATTGACAGCGTAGAATGAAGG
In outline: (§1)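 Each nuclear receptor dimer, without ligand, was incubated for 1 h on custom Agilent 4×180K protein-binding microarrays. Binding was detected with antibodies against each partner (one per run), and scanned fluorescence was regression-normalized. The binding z-scores are referenced to random human genomic background probes.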
Take AGTCAAAGTTCATCCAGGTAACGTAAGATATGCT: the PBM binding z-score is 3.48.

Consider CTCGAAAGGTCGGTTGAGGTGAGTAGACGGATAA, for which the PBM binding z-score is 0.996.

CCTTACGGGTCACGAGGTTATAGGACGACGAGCG had a PBM binding z-score of 5.38.

ATCGAAAGGTCGACGAGGTGACTATACACCGTTT gave a PBM binding z-score of 2.4.

With AGAATGAGGTTACGAAAGATCAGGGAAACGCTTG, the PBM binding z-score stood at 3.64.

In turn, TCTGCTAGGTTAACGATGGTCAGCTAATCTGCTA showed a PBM binding z-score of 1.89.

The sequence ATCGAAAGGTCGACGAGGTGAGTATTCACCGTTT gave a PBM binding z-score of 2.07.

Sequence ATATGTAGGTAAGCTGGGGTCATTCAGACTAGGC showed a PBM binding z-score of 5.46.

Sequence CATACAGGGTCAGCTAGCCCAGAGTAGGGACGGC came in with a PBM binding z-score of 2.19.

ATCGAAAGATCGAGGTGAGTATAGAGAAAGGGAA yielded a PBM binding z-score of 1.27.

TCTATTAGTTAAAGGGCAACCGACGAGTCCGTTT returned a PBM binding z-score of 0.552.

As for CCTATTATTTGACCATAAGGGCAACCGAAGCTCG, the PBM binding z-score was found to be 1.15.

For AATACACGGTCATCGTAGGCCAGAGTACGCACAG, the PBM binding z-score came to 1.62.

Regarding CGTCCAAGGGCAAAGGTCAGTGAAGAGATGACGG, the PBM binding z-score came to 4.07.

CCTTACGGGTCACAAGGTTATAGCACGACGAGCG: the PBM binding z-score is 4.65.

Sequence GCGACTGGGGCATCAGCAGGTTCCCATAACTTAA yielded a PBM binding z-score of 2.88.

With AGAACGAGGGCACGCTGAGTTTATAGCAGAGTAG, the PBM binding z-score was 3.85.

As for GATACAGGGTCAAGGCCAGATTACGCGTATTGAT, the PBM binding z-score was found to be 4.03.

Sequence ATACCAAGGTGAACGTGAGGTCGTTGATACTAAC yielded a PBM binding z-score of 3.17.

Sequence CCTGCTAGGTCTTGGTCAGCTAATCTACAGTATG came in with a PBM binding z-score of -0.117.

GCTTGTAGATCAAGGTTACGAAAGACTAAGCTAA yielded a PBM binding z-score of 1.67.

In turn, CCTGCTAGGTCATGGTCAGCTACTCTACAGTATG returned a PBM binding z-score of 3.88.

The sequence TCGAGTAGGTTACCAATGGGGCAGTCAGCTTTCT yielded a PBM binding z-score of 2.43.

GGAACGAGGGAAAAGTTGATAGCATCTGTCGACG showed a PBM binding z-score of 0.0196.

Sequence ATATGTAGGTTATCGGGTCATTCCGTTTGCGCAT came in with a PBM binding z-score of 7.62.

The sequence AGAATGAGGTTCCCAAAGATCAGGGAAACGCTTG showed a PBM binding z-score of 0.311.

Turning to CCTACTGGGCCAAGGTCATTGATCAGTCAAAGCA, the PBM binding z-score came to 4.5.

Take ATCTCTAGGTAAAAAGTTCAGTGAAAGAGAGGAC: the PBM binding z-score came out at 2.04.

Regarding CCTTACGGGTCACTCCAGATTATAGCATCGGAGT, the PBM binding z-score worked out at 3.47.

In turn, AGTCAAAGTTCATCTAGGCAACGTAAGATATGCT had a PBM binding z-score of 3.08.

Turning to TAGCCTAGGTCAGTCAGGGGCCAGTATAGAAAGC, the PBM binding z-score was 1.71.

As for CCGACTGGGGCAGAAAGGTTACCACACCATCCGG, the PBM binding z-score was found to be 1.76.

As to ATATGTAGGTTACATCTGGGTCATTCAGGCTATG, the PBM binding z-score came to 7.53.

In turn, TCAGACAGATGAAGGTAACTCAGGTACGCAGTCG showed a PBM binding z-score of 0.179.

For the sequence CTCGAAAGGTCGGTTAAGGTGAGTATACGGATAA, the PBM binding z-score is 1.14.

TCGAGTAGGTTAGGGGCATTCTGAATGGCGTCGA registered a PBM binding z-score of 1.58.

GATACAGGGTCAAGGCCGGAGTACGCGTATTGAT had a PBM binding z-score of 3.81.

Sequence GCTGCTAGGTCAACTGATGGTCAGTTAAAGCTCG displayed a PBM binding z-score of 4.13.

With ACTAGCAGGCCAAGTTTGGGCCACTCAAACAAAG, the PBM binding z-score was determined as 0.241.

The test system of a further experiment is PPARg DBDmut:RXRa IVT, anti-PPARg (DBD mutation: PPARg1 K132A/R137A, NR concentration 270 nM, RXRa partner concentration 90 nM). The description is as above. In short, it runs like this:
as §1
For AGTCAAAGTTCATCCAGGTAACGTAAGATATGCT, the PBM binding z-score stood at 1.21.

The sequence CTCGAAAGGTCGGTTGAGGTGAGTAGACGGATAA registered a PBM binding z-score of -0.252.

On to CCTTACGGGTCACGAGGTTATAGGACGACGAGCG, for which the PBM binding z-score was determined as 1.39.

ATCGAAAGGTCGACGAGGTGACTATACACCGTTT: the PBM binding z-score came out at 1.08.

Turning to AGAATGAGGTTACGAAAGATCAGGGAAACGCTTG, the PBM binding z-score was 0.808.

Regarding TCTGCTAGGTTAACGATGGTCAGCTAATCTGCTA, the PBM binding z-score is -0.412.

Regarding ATCGAAAGGTCGACGAGGTGAGTATTCACCGTTT, the PBM binding z-score was 1.07.

In turn, ATATGTAGGTAAGCTGGGGTCATTCAGACTAGGC showed a PBM binding z-score of 1.69.

CATACAGGGTCAGCTAGCCCAGAGTAGGGACGGC: the PBM binding z-score turned out to be 0.206.

In turn, ATCGAAAGATCGAGGTGAGTATAGAGAAAGGGAA came in with a PBM binding z-score of 0.466.

TCTATTAGTTAAAGGGCAACCGACGAGTCCGTTT yielded a PBM binding z-score of 0.374.

In the case of CCTATTATTTGACCATAAGGGCAACCGAAGCTCG, the PBM binding z-score came out at 0.688.

AATACACGGTCATCGTAGGCCAGAGTACGCACAG yielded a PBM binding z-score of 0.948.

For the sequence CGTCCAAGGGCAAAGGTCAGTGAAGAGATGACGG, the PBM binding z-score was -0.495.

As for CCTTACGGGTCACAAGGTTATAGCACGACGAGCG, the PBM binding z-score came to 0.482.

In turn, GCGACTGGGGCATCAGCAGGTTCCCATAACTTAA yielded a PBM binding z-score of -0.996.

Consider AGAACGAGGGCACGCTGAGTTTATAGCAGAGTAG, for which the PBM binding z-score was found to be 1.13.

For GATACAGGGTCAAGGCCAGATTACGCGTATTGAT, the PBM binding z-score is 2.24.

Turning to ATACCAAGGTGAACGTGAGGTCGTTGATACTAAC, the PBM binding z-score was determined as 1.14.

For CCTGCTAGGTCTTGGTCAGCTAATCTACAGTATG, the PBM binding z-score was -0.408.

Regarding GCTTGTAGATCAAGGTTACGAAAGACTAAGCTAA, the PBM binding z-score is -0.122.

CCTGCTAGGTCATGGTCAGCTACTCTACAGTATG gave a PBM binding z-score of 0.29.

With TCGAGTAGGTTACCAATGGGGCAGTCAGCTTTCT, the PBM binding z-score is -0.721.

In the case of GGAACGAGGGAAAAGTTGATAGCATCTGTCGACG, the PBM binding z-score was -0.986.

For ATATGTAGGTTATCGGGTCATTCCGTTTGCGCAT, the PBM binding z-score is 4.25.

The sequence AGAATGAGGTTCCCAAAGATCAGGGAAACGCTTG returned a PBM binding z-score of 1.11.

Regarding CCTACTGGGCCAAGGTCATTGATCAGTCAAAGCA, the PBM binding z-score was -0.374.

As for ATCTCTAGGTAAAAAGTTCAGTGAAAGAGAGGAC, the PBM binding z-score came to 1.14.

In turn, CCTTACGGGTCACTCCAGATTATAGCATCGGAGT returned a PBM binding z-score of 0.108.

The sequence AGTCAAAGTTCATCTAGGCAACGTAAGATATGCT yielded a PBM binding z-score of 1.23.

TAGCCTAGGTCAGTCAGGGGCCAGTATAGAAAGC: the PBM binding z-score was determined as 0.0282.

Sequence CCGACTGGGGCAGAAAGGTTACCACACCATCCGG showed a PBM binding z-score of -0.724.

ATATGTAGGTTACATCTGGGTCATTCAGGCTATG registered a PBM binding z-score of 2.55.

For the sequence TCAGACAGATGAAGGTAACTCAGGTACGCAGTCG, the PBM binding z-score is -0.273.

In turn, CTCGAAAGGTCGGTTAAGGTGAGTATACGGATAA came in with a PBM binding z-score of 0.246.

TCGAGTAGGTTAGGGGCATTCTGAATGGCGTCGA: the PBM binding z-score was -0.74.

For the sequence GATACAGGGTCAAGGCCGGAGTACGCGTATTGAT, the PBM binding z-score was -0.0401.

Sequence GCTGCTAGGTCAACTGATGGTCAGTTAAAGCTCG had a PBM binding z-score of -0.118.

Turning to ACTAGCAGGCCAAGTTTGGGCCACTCAAACAAAG, the PBM binding z-score was -1.11.

Values taken from the supplement of paper PMC6555819.
